Source: PubChem BioAssay (EPA / NIEHS)
The source made the active and inactive calls. How the source made its calls: active means hit-call score of the fitted dose curve at least 0.9, where 1 is the maximum; inactive means score below 0.9.

Columns and labels:
[1] = read-out: Monokine induced gamma interferon (MIG), CXCL9 (gene 4283); assay: BSK_hDFCGF_MIG: BioMAP Diversity Plus: hDFCGF Assay for Monokine induced gamma interferon (MIG) Biomarker Activity (AID 2283063); details: primary human foreskin fibroblasts; actives raise or lower the signal
Procedure, shortened: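 MIG signal, determined by ELISA, reflects 24 h chemical exposure of human skin primary fibroblasts. DMSO serves as negative control and baseline.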

[2] = read-out: Matrix Metallopeptidase 1 (MMP1), MMP1 (gene 4312); assay: BSK_hDFCGF_MMP1: BioMAP Diversity Plus: hDFCGF Assay for Matrix Metallopeptidase 1 (MMP1) Biomarker Activity (AID 2283064); details: primary human foreskin fibroblasts; actives raise or lower the signal
Procedure, shortened: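 Primary human foreskin fibroblasts in the hDFCGF system were dosed with test chemical, and MMP1 was measured by ELISA 24 h later. Values come from bidirectional curve fitting against the DMSO baseline.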

[3] = read-out: Vascular cell adhesion molecule 1 (VCAM1), VCAM1 (gene 7412); assay: BSK_hDFCGF_VCAM1: BioMAP Diversity Plus: hDFCGF Assay for Vascular cell adhesion molecule 1 (VCAM1) Biomarker Activity (AID 2283065); details: primary human foreskin fibroblasts; actives raise or lower the signal
Procedure, shortened: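 Cells are dosed, cultured for 24 h, then VCAM-1 is quantified by ELISA; signal increases and decreases are both fitted relative to DMSO.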

[4] = read-out: Plasminogen activator inhibitor-1 (PAI1), SERPINE1 (gene 5054); assay: BSK_hDFCGF_PAI1: BioMAP Diversity Plus: hDFCGF Assay for Plasminogen activator inhibitor-1 (PAI1) Biomarker Activity (AID 2283066); details: primary human foreskin fibroblasts; actives raise or lower the signal
Procedure, shortened: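 Human foreskin fibroblast primary cells, 24 h chemical exposure; PAI-1 measured by ELISA. Bidirectional fitting relative to DMSO; parallel cultures stained with SRB for total protein to flag overt cytotoxicity.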

[5] = read-out: Intercellular Adhesion Molecule 1 (ICAM1), ICAM1 (gene 3383); assay: BSK_KF3CT_ICAM1: BioMAP Diversity Plus: KF3CT Assay for Intercellular Adhesion Molecule 1 (ICAM1) Biomarker Activity (AID 2283067); details: primary human keratinocytes with fibroblasts; actives raise or lower the signal
Procedure, shortened: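 Dose the keratinocyte/fibroblast co-culture, wait 24 h, measure ICAM-1 by ELISA, then fit increases or decreases against DMSO. Cytotoxicity is checked in parallel cultures by SRB total-protein staining.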

[6] = read-out: Interferon-gamma inducible Protein 10 (IP10), CXCL10 (gene 3627); assay: BSK_KF3CT_IP10: BioMAP Diversity Plus: KF3CT Assay for Interferon-gamma inducible Protein 10 (IP10) Biomarker Activity (AID 2283068); details: primary human keratinocytes with fibroblasts; actives raise or lower the signal
Procedure, shortened: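 KF3CT co-culture (keratinocytes + foreskin fibroblasts), 24 h compound, IP-10 by ELISA; bidirectional fit vs DMSO baseline.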

[7] = BSK_KF3CT_SRB: Viability Assessment in the BioMAP Diversity Plus: KF3CT Assay (AID 2283069); details: primary human keratinocytes with fibroblasts
Procedure, shortened: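 Human primary keratinocyte plus foreskin fibroblast co-culture exposed to chemicals for 24 h. Total protein measured by 0.1% sulforhodamine B staining after 10% TCA fixation, read at 560 nm; bidirectional fitting versus DMSO baseline.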

[8] = read-out: Interleukin-1 alpha (IL1a), IL1A (gene 3552); assay: BSK_KF3CT_IL1a: BioMAP Diversity Plus: KF3CT Assay for Interleukin-1 alpha (IL1a) Biomarker Activity (AID 2283070); details: primary human keratinocytes with fibroblasts; actives raise or lower the signal
Procedure, shortened: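 Human keratinocyte plus foreskin fibroblast primary co-culture, sampled 24 h after chemical dosing. IL-1a measured by ELISA; responses fitted bidirectionally against DMSO baseline (negative control), so gain or loss of signal both count.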

[9] = read-out: TIMP metallopeptidase inhibitor 2 (TIMP2), TIMP2 (gene 7077); assay: BSK_KF3CT_TIMP2: BioMAP Diversity Plus: KF3CT Assay for TIMP metallopeptidase inhibitor 2 (TIMP2) Biomarker Activity (AID 2283071); details: primary human keratinocytes with fibroblasts; actives raise or lower the signal
Procedure, shortened: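 Co-culture of human primary keratinocytes and foreskin fibroblasts, measured 24 h after chemical dosing. TIMP-2 quantified by ELISA and fitted in both directions relative to DMSO. Cytotoxicity checked in parallel cultures by SRB total-protein staining.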

[10] = read-out: Transforming growth factor beta 1 (TGFb1), TGFB1 (gene 7040); assay: BSK_KF3CT_TGFb1: BioMAP Diversity Plus: KF3CT Assay for Transforming growth factor beta 1 (TGFb1) Biomarker Activity (AID 2283072); details: primary human keratinocytes with fibroblasts; actives raise or lower the signal
Procedure, shortened: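 Human keratinocyte/foreskin fibroblast co-culture; TGF-b1 measured by ELISA 24 h after dosing, fitted bidirectionally versus DMSO. Cytotoxicity checked in parallel cultures by total protein (SRB staining, 560 nm).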

[11] = read-out: C-C motif chemokine 2 (Homo sapiens) (UniProt P13500); assay: BSK_KF3CT_MCP1: BioMAP Diversity Plus: KF3CT Assay for Monocyte Chemoattractant Protein 1 (MCP1/CCL2) Biomarker Activity (AID 2283073); details: primary human keratinocytes with fibroblasts; actives raise or lower the signal
Procedure, shortened: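 Keratinocytes and foreskin fibroblasts were co-cultured, dosed with chemical, and sampled 24 h later. MCP-1 was quantified by ELISA, and the endpoint was analyzed with bidirectional fitting using DMSO as negative control.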

[12] = read-out: Matrix Metallopeptidase 9 (MMP9), MMP9 (gene 4318); assay: BSK_KF3CT_MMP9: BioMAP Diversity Plus: KF3CT Assay for Matrix Metallopeptidase 9 (MMP9) Biomarker Activity (AID 2283074); details: primary human keratinocytes with fibroblasts; actives raise or lower the signal
Procedure, shortened: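 Keratinocyte plus foreskin fibroblast human primary skin co-culture was dosed with chemical and MMP-9 was quantified by ELISA 24 h later. Bidirectional curve fitting used DMSO as negative control and activity baseline.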

[13] = read-out: urokinase plasminogen activator (uPA), PLAU (gene 5328); assay: BSK_KF3CT_uPA: BioMAP Diversity Plus: KF3CT Assay for urokinase plasminogen activator (uPA) Biomarker Activity (AID 2283075); details: primary human keratinocytes with fibroblasts; actives raise or lower the signal
Procedure, shortened: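 Human keratinocyte plus foreskin fibroblast primary co-culture exposed to chemical for 24 h. uPA levels were quantified by ELISA, and activity was fitted bidirectionally against a DMSO negative-control baseline.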

CD40, CD40 (gene 958) = assay: BSK_LPS_CD40: BioMAP Diversity Plus: LPS Assay for CD40 Biomarker Activity (AID 2283076); details: primary human HUVEC with PBMC; actives raise or lower the signal
Procedure, shortened: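 CD40 signal, measured by ELISA, is fitted in both directions relative to DMSO vehicle. The system is an LPS-driven human vascular primary co-culture of endothelial cells and PBMC, sampled 24 h after compound addition.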

[14] = read-out: E-selectin (Homo sapiens) (UniProt P16581); assay: BSK_LPS_Eselectin: BioMAP Diversity Plus: LPS Assay for Eselectin Biomarker Activity (AID 2283077); details: primary human HUVEC with PBMC; actives raise or lower the signal
Procedure, shortened: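 Signal of E-selectin, detected by ELISA, served as the endpoint; cells were umbilical vein endothelium with PBMC, read 24 h after treatment. DMSO defined baseline, and both increases and decreases were fitted.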

[15] = read-out: Interleukin-8 (IL8), CXCL8 (gene 3576); assay: BSK_LPS_IL8: BioMAP Diversity Plus: LPS Assay for Interleukin-8 (IL8) Biomarker Activity (AID 2283078); details: primary human HUVEC with PBMC; actives raise or lower the signal
Procedure, shortened: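 Endothelial cells and PBMC from human donors are co-cultured, treated with chemicals and LPS, then assayed for IL-8 by ELISA after 24 h. Parallel SRB staining (0.1% SRB after 10% TCA fixation, 560 nm) flags cytotoxicity.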

[16] = BSK_LPS_SRB: Viability Assessment in the BioMAP Diversity Plus: LPS Assay (AID 2283079); details: primary human HUVEC with PBMC;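 further: total protein by sulforhodamine B absorbance as a cytotoxicity measure; measured one day after compound addition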
Procedure, shortened: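 Overt cytotoxicity was gauged by sulforhodamine B total-protein staining in a primary human vascular endothelial and mononuclear cell co-culture 24 h post-dosing. Activity was fitted in both directions relative to DMSO.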

[17] = read-out: Interleukin-1 alpha (IL1a), IL1A (gene 3552); assay: BSK_LPS_IL1a: BioMAP Diversity Plus: LPS Assay for Interleukin-1 alpha (IL1a) Biomarker Activity (AID 2283080); details: primary human HUVEC with PBMC; actives raise or lower the signal
Procedure, shortened: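 Measured: IL-1 alpha via ELISA at 24 h in LPS-activated human umbilical vein endothelium–PBMC co-culture. Baseline: DMSO, bidirectional fitting.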

[18] = read-out: Monocyte Chemoattractant Protein-1 (MCP1), CCL2 (gene 6347); assay: BSK_LPS_MCP1: BioMAP Diversity Plus: LPS Assay for Monocyte Chemoattractant Protein-1 (MCP1) Biomarker Activity (AID 2283081); details: primary human HUVEC with PBMC; actives raise or lower the signal
Procedure, shortened: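 LPS-stimulated HUVEC/PBMC co-culture; chemical, 24 h; MCP-1 by ELISA; bidirectional fit vs DMSO; cytotoxicity via SRB (0.1% stain, 10% TCA fix, 560 nm) in parallel wells.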

[19] = BSK_LPS_PGE2: BioMAP Diversity Plus: LPS Assay for Prostaglandin E2 (PGE2) Biomarker Activity (AID 2283082); details: primary human HUVEC with PBMC; actives raise or lower the signal
Procedure, shortened: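 HUVEC plus human PBMC co-culture stimulated with LPS; secreted PGE2 quantified by ELISA 24 h after chemical dosing. Activity fitted bidirectionally against DMSO baseline; parallel SRB staining (0.1% SRB after 10% TCA fixation, 560 nm) flags overt cytotoxicity.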

Measured: AC50

Sequence of E-selectin (Homo sapiens) (P16581 whole entry, looked up): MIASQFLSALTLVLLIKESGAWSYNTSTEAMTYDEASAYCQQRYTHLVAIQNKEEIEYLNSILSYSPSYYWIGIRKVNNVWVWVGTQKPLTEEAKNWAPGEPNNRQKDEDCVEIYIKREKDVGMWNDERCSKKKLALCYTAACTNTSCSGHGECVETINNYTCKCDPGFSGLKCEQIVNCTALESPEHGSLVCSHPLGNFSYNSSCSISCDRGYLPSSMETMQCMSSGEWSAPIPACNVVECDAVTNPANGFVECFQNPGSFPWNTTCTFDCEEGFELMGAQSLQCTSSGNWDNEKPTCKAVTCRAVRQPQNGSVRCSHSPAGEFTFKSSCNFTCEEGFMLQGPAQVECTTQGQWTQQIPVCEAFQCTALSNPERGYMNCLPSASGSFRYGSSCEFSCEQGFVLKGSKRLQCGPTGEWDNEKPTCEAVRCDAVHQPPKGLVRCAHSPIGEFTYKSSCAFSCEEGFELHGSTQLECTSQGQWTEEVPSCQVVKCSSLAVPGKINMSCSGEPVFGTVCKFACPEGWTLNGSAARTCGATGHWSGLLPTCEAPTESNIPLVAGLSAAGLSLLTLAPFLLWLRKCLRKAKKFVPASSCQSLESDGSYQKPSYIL

C=CCc1ccc(OC)c(OC)c1
inactive: all assays above

COC(=O)CCCC(=O)OC
inactive: all assays above

CCCC[C@H]1CN(CC2CCOCC2)C(=O)OC12CCN(C1(C)CCN(C(=O)c3c(C)ncnc3C)CC1)CC2
inactive: all assays above

O=[Si]=O
not listed: [11]
inactive: all other assays above

O=C(Oc1ccccc1)c1cccc(C(=O)Oc2ccccc2)c1
inactive: all assays above

N[C@@H](Cc1c[nH]c2ccccc12)C(=O)O
inactive: all assays above

NC1CCCCC1
inactive: all assays above

CC(COCC(C)OC(=O)c1ccccc1)OC(=O)c1ccccc1 (configuration not stated)
not listed: [9]
inactive: all other assays above

CO[C@@H]1COCC[C@@H]1N[C@@H]1CC[C@@](C(=O)N2CCc3ncc(C(F)(F)F)cc3C2)(C(C)C)C1
inactive: all assays above

CCc1cc(C2=C(C(=O)O)N(c3ccccc3C(F)(F)F)S(=O)(=O)c3ccccc32)cc2c1OCO2
active: [2] 19.8 µM
not listed: [9]
inactive: all other assays above

O=C(O)c1[nH]n(-c2ccc(S(=O)(=O)O)cc2)c(=O)c1N=Nc1ccc(S(=O)(=O)O)cc1
inactive: all assays above

O=C(O)CC(O)(CC(=O)O)C(=O)O
inactive: all assays above

O=C(O)c1cccnc1
inactive: all assays above
